# Measured values: PMC4336329 (PLoS ONE, 2015)
# Hit rate of the full screen: of about 310,000 compounds, about 14,000 (4.5%) showed an effect of 50% or more. The effect is printed as a negative number. The sample holds strong results, similar compounds and a random draw of the others, so the mix is not that of the screen.
# Target: human ether-à-go-go-related gene (hERG) potassium channel (human, UniProt Q12809)
# Assay: primary screen, population patch clamp on CHO cells stably expressing hERG; higher = less effect of the substance
# 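Also: peak tail current of the secondary pulse compared with the same well before compound.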
# Chain of human ether-à-go-go-related gene (hERG) potassium channel (Q12809 whole entry, looked up): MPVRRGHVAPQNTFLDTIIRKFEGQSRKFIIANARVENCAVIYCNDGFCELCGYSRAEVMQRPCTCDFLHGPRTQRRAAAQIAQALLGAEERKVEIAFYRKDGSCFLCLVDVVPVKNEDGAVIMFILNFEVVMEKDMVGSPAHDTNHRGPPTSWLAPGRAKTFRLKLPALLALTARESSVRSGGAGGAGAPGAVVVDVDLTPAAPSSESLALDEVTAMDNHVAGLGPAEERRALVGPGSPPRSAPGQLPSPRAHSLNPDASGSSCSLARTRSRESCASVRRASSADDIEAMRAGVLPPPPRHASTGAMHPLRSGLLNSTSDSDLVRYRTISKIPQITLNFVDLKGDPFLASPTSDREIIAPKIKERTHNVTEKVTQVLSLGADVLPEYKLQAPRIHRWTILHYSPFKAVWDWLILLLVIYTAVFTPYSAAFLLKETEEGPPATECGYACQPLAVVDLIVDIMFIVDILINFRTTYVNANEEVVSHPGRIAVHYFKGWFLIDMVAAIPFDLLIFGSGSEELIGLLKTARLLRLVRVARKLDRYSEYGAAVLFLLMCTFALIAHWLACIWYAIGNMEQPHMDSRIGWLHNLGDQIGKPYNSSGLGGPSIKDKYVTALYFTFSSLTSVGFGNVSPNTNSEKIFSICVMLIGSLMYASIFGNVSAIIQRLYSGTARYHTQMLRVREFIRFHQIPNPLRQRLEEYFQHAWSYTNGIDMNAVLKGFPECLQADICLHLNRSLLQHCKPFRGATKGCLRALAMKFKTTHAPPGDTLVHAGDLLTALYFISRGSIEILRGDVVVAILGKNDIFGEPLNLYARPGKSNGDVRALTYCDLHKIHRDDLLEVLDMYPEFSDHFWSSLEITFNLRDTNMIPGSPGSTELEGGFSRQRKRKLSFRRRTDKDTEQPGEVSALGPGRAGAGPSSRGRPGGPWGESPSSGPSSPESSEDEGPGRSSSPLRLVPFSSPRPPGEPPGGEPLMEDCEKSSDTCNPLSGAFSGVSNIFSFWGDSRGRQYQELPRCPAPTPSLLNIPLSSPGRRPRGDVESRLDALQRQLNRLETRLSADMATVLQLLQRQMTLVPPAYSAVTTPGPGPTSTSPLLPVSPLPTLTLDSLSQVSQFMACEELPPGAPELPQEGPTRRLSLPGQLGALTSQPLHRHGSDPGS
row,SMILES,"hERG current change (%, negative = inhibition) at 10uM"
1,CN(C)S(=O)(=O)c1cccc(NC(=O)CSc2nc3ccccc3[nH]2)c1,-22.2%
2,Cc1ccccc1Cn1c(=N)n(CC(O)c2ccco2)c2ccccc21.Cl (stereo not drawn),-59.8%
3,Nc1cc2c(cc1[N+](=O)[O-])OCCOCCOCCO2,0.413%
4,O=C(Oc1ccccc1)N(c1ccccc1)c1ccccc1,2.8%
5,COC(=O)c1ccc(N2CCOCC2)c(NC(=O)c2ccc(Br)o2)c1,7.34%
6,N#CCCSCc1ccc(OCC(=O)O)cc1,-1.48%
7,Cc1ccc2c(c1)c1nnc(SCC(=O)N3CCN(c4ccc(F)cc4)CC3)nc1n2CC(=O)O,-63.1%
8,COc1ccccc1Nc1nc(N)nc(CSC(=S)N2CC(C)CC(C)C2)n1 (stereo not drawn),-9.46%
9,O=C(c1ccc(OC2CCN(Cc3ccccc3C(F)(F)F)CC2)cc1)N1CCCCC1,2.01%
10,COc1cccc(Nc2ncccc2C(=O)O)c1,9.1%
11,CCCCn1c(O)c(C(C)=NCCc2c[nH]c3ccccc23)c(=O)[nH]c1=O,-16%
12,COCCN1Cc2cccc(C(=O)Nc3cccnc3)c2C1=O,-32.6%
13,CN1CCN(NC(=O)/C=C/c2cccc(Cl)c2)CC1,-6.09%
14,C/C(NC(=O)c1cccs1)=C1\C(=O)C[C@@H]2[C@H]1C2(C)C,-19.6%
15,CC(=O)Nc1cc(C(=O)N2CCc3ccccc3C2)ccc1Sc1ccc(Cl)cc1,-45%
16,CC(CCN1CCN(c2ccccc2)CC1)c1ccccc1.Cl (stereo not drawn),-54.6%
17,Cc1c(C)c2ccc(OCC(=O)N3CCN(C(=O)C4COc5ccccc5O4)CC3)cc2oc1=O (stereo not drawn),-60.9%
18,Cn1c(=O)c2c(nc(SCCN3CCOCC3)n2C)n(C)c1=O,16.9%
19,Cc1ccc(Cn2nnc3c(=O)[nH]c(C4CCCN(C(=O)Nc5ccc(F)cc5)C4)nc32)cc1 (stereo not drawn),-5.1%
20,O=C(Oc1ccc([N+](=O)[O-])cc1)N1CCC(N2CCCCC2)CC1,-65.4%
21,O=C(NC1CC1)C1CCN(Cc2cnn(-c3ccccc3)c2-n2cccc2)CC1,-23.5%
22,Nn1c(Cc2ccccc2F)nnc1SCCOc1ccc(Cl)cc1,-14.1%
23,Cl.OCCNc1nc(Nc2ccc(Br)cc2)nc2ccccc12,-36.3%

row,SMILES,"hERG current change (%, negative = inhibition) at 10uM"
1,O=C(NC1CCOC1)c1cc(COc2cccc(C(F)(F)F)c2)on1 (stereo not drawn),2.06%
2,Cc1cccc(OCC(=O)N2CCN(S(C)(=O)=O)CC2)c1,11.2%
3,O=C(Nc1cccc(-c2nc3ccccc3s2)c1)c1cccs1,-53.1%
4,O=C(O)C(Cc1c[nH]c2ccccc12)NS(=O)(=O)c1ccc(Br)cc1 (stereo not drawn),8.36%
5,CN(c1ccccc1)c1nc(N)c([N+](=O)[O-])c(NCc2ccccc2)n1,17.6%
6,CCC1CCC(N2CCN(c3ccc([N+](=O)[O-])cc3)CC2)CC1 (stereo not drawn),-79.8%
7,CCN(CC)CCn1c(=N)n(CCO)c2ccccc21,5.99%
8,COc1ccc(OC)c(Nc2ccc(Nc3cc(OC)ccc3OC)nn2)c1,-2.07%
9,O=C(NCCS(=O)(=O)N1CCN(c2ccccc2)CC1)c1ccco1,-14.5%
10,O=C(c1cc(COc2cccc(C(F)(F)F)c2)on1)N1CCC(c2ccncc2)CC1,-78.8%
11,COCCN(Cc1cc2cc3c(cc2nc1Cl)OCO3)C(=O)Nc1ccccc1OC,16.3%
12,CCN(CC)c1ncnc2sc(C(=O)N3CCN(c4ccc(OC)cc4)CC3)c(C)c12,-41.5%
13,CCCC(NCC(O)COc1ccc(-c2ccccc2)cc1)c1ccccc1 (stereo not drawn),10.3%
14,O=C(NCc1ccco1)C1CC(=O)N(c2ccc(Cl)cc2)C1 (stereo not drawn),-6.16%
15,COc1ccc(N2CCN(C(=O)c3cccnc3)CC2)c([N+](=O)[O-])c1,-70.8%
16,Cc1ccc(S(=O)(=O)Oc2ccc(/C=C3\N=C(c4cccc(C)c4)OC3=O)cc2)cc1,1.5%
17,COc1ccccc1OCCn1c(C)c(C=O)c2ccccc21,-2.11%
18,COc1ccc(CCNC(=S)N2CCC(Cc3ccccc3)CC2)cc1OC,-41.1%
19,Cl.O=C(c1coc2ccc(O)c(CN3CCOCC3)c12)C1CC1,12.3%
20,CCC(Sc1nc(-c2ccccc2)c(C#N)c(=O)[nH]1)C(=O)Nc1nnc(C)s1 (stereo not drawn),1.73%
21,COc1ccc(S(=O)(=O)N(C)CC(=O)N2CCC(C)CC2)cc1Cl,-0.646%
22,Cc1cccc(NC(=O)c2cccc(N3C(=O)C4C5CCC(C5)C4C3=O)c2)c1C (stereo not drawn),-7.75%
23,Cc1nn2c(Nc3ccccc3)c3c(nc2c1-c1ccccc1)CCC3,14.1%

row,SMILES,"hERG current change (%, negative = inhibition) at 10uM"
1,COc1ccc(S(=O)(=O)N2CCN(CCC(=O)Nc3ccc(F)cc3)CC2)cc1,-18.9%
2,Cc1ccc(-c2nnc(Cc3ccc([N+](=O)[O-])cc3)o2)cc1,-64.9%
3,O=C(NCc1ccccc1)C(C(=O)c1ccc(F)cc1)n1ccccc1=O (stereo not drawn),-0.0984%
4,CC(C)C(C)NC(=O)CSc1ccc(S(=O)(=O)N2CCOCC2)cn1 (stereo not drawn),-1.56%
5,Cc1ccc(NS(=O)(=O)c2cccs2)c(C)c1,-2.42%
6,COc1cccc(CNC(=S)Nc2cc(C)cc(C)c2)c1,6.62%
7,O=C(CCNNC(=O)c1ccncc1)NCc1ccccc1,9.98%
8,C/C(=N/Nc1ccc(F)cc1)c1ccc(Cl)s1,8.69%
9,CC(=O)Nc1cccc(C(=O)NCC2(N3CCCCC3)CCCCC2)c1,19.4%
10,COc1ccc(/C=C(\NC(=O)c2ccc(Cl)cc2)C(=O)NCCCN2CCOCC2)cc1OC,13.9%
11,COc1ccc(CNCC(O)COc2ccc(C(C)(C)c3ccccc3)cc2)cc1.O=C(O)C(=O)O (stereo not drawn),-12.3%
12,Oc1ccc(-c2[nH]ncc2-c2cccc3cccnc23)c(O)c1,32.1%
13,COc1ccc(C(=O)N2CCN(CCCc3ccccc3)CC2)cc1OC.O=C(O)C(=O)O,-73.3%
14,COc1cccc(OCC(O)CN2CCN(c3ccc(F)cc3)CC2)c1.Cl (stereo not drawn),-58.6%
15,CC(NC(=S)NC1CCCCC1)c1ccc(C(C)(C)C)cc1 (stereo not drawn),10.6%
16,Cc1csc(SC(C)c2nc3scc(-c4ccccc4)c3c(=O)[nH]2)n1 (stereo not drawn),6.61%
17,COc1cccc(-n2c(SCC(=O)NC3CCCC3)nnc2-c2ccco2)c1,-73.7%
18,CC(C)Cn1c(N)c(C(=O)COC(=O)c2ccc([N+](=O)[O-])o2)c(=O)n(C)c1=O,-69.5%
19,CN(C(=O)c1ccccc1C(=O)OCC(=O)Nc1ccc(OC(F)F)cc1)c1ccccc1,-54%
20,CC(=O)Nc1cccc2c1OCCO2,6.45%
21,CC(C)N(Cc1nnc(-c2ccc(Cl)cc2)o1)C(=O)C1=COCCO1,-19.9%
22,CCOc1ccc(NC(=O)COC(=O)c2cc([N+](=O)[O-])ccc2N2CCOCC2)cc1,-43.8%
23,CCOc1ccc(/C=N/NC(=O)c2c(C)n(C)c3ccc(OC)cc23)cc1,-5.78%

row,SMILES,"hERG current change (%, negative = inhibition) at 10uM"
1,COC(=O)C(C)Sc1ccc2nnc(-c3ccc(F)cc3)n2n1 (stereo not drawn),-27%
2,CC(C(=O)c1ccccc1)n1cnc2ccccc2c1=O (stereo not drawn),-2.46%
3,Cl.c1ccc2c(N3CCOCC3)c3c(nc2c1)CCC3,-35.2%
4,Cc1ccc(S(=O)(=O)Nc2c(C)n(C)n(-c3ccccc3)c2=O)c(C)c1,9.47%
5,Cc1ccc(C)n1-c1ccc(-c2nnco2)cc1,8.42%
6,Cc1cccc(OCC(=O)N2CCN(Cc3ccc4c(c3)OCO4)CC2)c1.O=C(O)C(=O)O,-16.7%
7,Cc1ccc(CC(CC(=O)Nc2cccc(C(F)(F)F)c2)C(=O)O)cc1 (stereo not drawn),18%
8,COc1ccc(OCC(=O)N2CCN(Cc3ccc(SC)cc3)CC2)cc1.O=C(O)C(=O)O,-50.9%
9,CC(=O)N1CCN(S(=O)(=O)c2ccc3c(c2)OCCO3)CC1,10.5%
10,CCCCn1c(O)c(C(C)=NC(Cc2c[nH]c3ccccc23)C(=O)OC)c(=O)[nH]c1=O (stereo not drawn),-52.1%
11,COC(=O)CSc1ccc2nnc(-c3ccc(F)cc3)n2n1,-43.7%
12,Cc1c(NC(=O)COc2c(F)c(F)c(F)c(F)c2F)c(=O)n(-c2ccccc2)n1C,0.328%
13,CCCOC(=O)c1ccc(Nc2nc(C)cc(=O)[nH]2)cc1,3.46%
14,O=C(N1CCOCCOc2ccccc2OCCOCC1)C(F)(F)F,6.2%
15,Cl.c1ccc(Nc2nc(NCC3CCCO3)c3ccccc3n2)cc1 (stereo not drawn),-31.2%
16,O=C(NCc1ccc(F)cc1)c1ccccc1OCc1ccccc1,-8.06%
17,COc1ccc(C(=O)N2CCCCC2)cc1S(=O)(=O)Nc1cccc(C(=O)O)c1,6.94%
18,O=C(N/N=C/c1cccc([N+](=O)[O-])c1)c1ccc2c(c1)OCCO2,7.63%
19,CC(C)(C)c1ccccc1NC(=S)NC1CCCC1,1.41%
20,c1ccc(CCCN2CCN(c3ccccn3)CC2)cc1,-51.7%
21,COC(=O)CSc1nc(N)c(C#N)c(C(C)C)c1C#N,-8.45%
